Source: PubChem BioAssay AID2685 (National Center for Advancing Translational Sciences (NCATS), 2010)
Hit rate of the full screen: of about 320,000 compounds, about 2,100 (0.66%) were called active. Roughly 53% stayed inconclusive and do not appear here. Calls come from the whole dose curve; as a rule, active = well fitted inhibition curve with a large enough effect in the signal ratio, with a control signal flat (not every such curve was filed as active); inconclusive = small, poorly fitted or top-dose-only effect, or effect the other way, or a change in a side signal; inactive = flat fitted curve, though single readings scatter; the % refers to the signal ratio. What follows is part of a selection rich in actives, with near analogues and random picks from the rest.

experiment: qHTS Assay for Lipid Storage Modulators in Drosophila S3 Cells; conditions: BODIPY lipid droplet fluorescence, 18-24 h, cells fed with added oleic acid; cell number change: measured here: cell count max response; series mostly up to 46.1 µM; lipid storage change, negative = inhibition: at the top concentration;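 for cell number change: cells counted by Cell Tracker Red CMTPX staining in the red channel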; for lipid storage change, negative = inhibition: % is set by controls: 0 for no effect and ±100 for the full control effect
Method in brief: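 Drosophila S3 cells got compounds at several concentrations plus oleic acid (400 uM solution). Laser-scanning cytometry with 488 nm excitation read lipid droplets at 500-530 nm and cells at 575-640 nm. Percent activity was relative to 20 uM Triacsin C.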
Potency is the fitted concentration of half-maximal effect.

Structure (SMILES)	lipid storage change, negative = inhibition	cell number change [%]	Potency	outcome
Cc1cccc(C(=O)NC2CCCCCCC2)c1	6.47% (inactive)	5.98	–	–
Cc1ccc(/C=N/NC(=O)c2nnn(-c3nonc3N)c2-c2ccccc2)o1	–	4.2	–	inactive
CC1(C)C(C=C(Cl)Cl)C1C(=O)N(Cc1ccc(Cl)cc1)C1CCS(=O)(=O)C1 (centres undefined)	–	-12	8.2 µM (active)	–
O=c1c([N+](=O)[O-])c(O)c2cccc3c2n1CCC3	14.8% (inactive)	-0.265	–	–
Cc1ccc(S(=O)(=O)Nc2ccc(-n3cnnn3)cc2)cc1	–	12.5	–	inactive
O=C(c1ccccn1)N(CC1CCCO1)C1(C(=O)NC2CCCCC2)CCCCC1 (centres undefined)	–	-0.121	–	inactive
CC(C(=O)NC(C)(C)C)N(Cc1cccs1)C(=O)CCN1CCc2ccccc21 (centres undefined)	6.26% (inactive)	1.12	–	–
CCCNc1nc(C)cc(-c2cc(C(=O)NCc3ccccc3)on2)n1	8.29% (inactive)	1.8	–	–
O=C1/C(=C\c2ccco2)CCC/C1=C\c1ccco1	–	-21.3	20.6 µM (active)	–
COc1cccc(-c2nc3c(c(SCC(=O)N4CCOCC4)n2)Cc2c(CO)cnc(C)c2O3)c1	–	–	0.651 µM (active)	–
CCN(CC)CC(=O)N1CCCC(N2CCN(c3cccc(C(F)(F)F)c3)CC2)C1 (centres undefined)	12.5% (inactive)	21	–	–
CC1CCCCN1C(=O)CSc1nnc2c(n1)[nH]c1ccccc12 (centres undefined)	–	8.97	0.58 µM (active)	–
Cc1cc(C)c2[nH]c(=O)c(CN(C(=O)C3CCCO3)C3CCCC3)cc2c1 (centres undefined)	3.45% (inactive)	9.83	–	–
COCCNS(=O)(=O)c1ccc(F)c(OC)c1	–	2.25	20.6 µM (active)	–
O=C(COC(=O)C1CCN(c2ccc(C(F)(F)F)cn2)CC1)NCc1ccc(Cl)cc1Cl	–	7.81	–	inactive
COc1ccccc1N1CCN(CC(O)COc2ccc3c(c2)CCC3)CC1 (centres undefined)	-12.6% (inactive)	1.49	–	–
CN(Cc1c(C(=O)N/N=C/c2c(F)cccc2Cl)nnn1-c1nonc1N)c1ccccc1	-3.49% (inactive)	8.36	–	–
O=C(Nc1cccc(-n2cnnn2)c1)c1ccco1	9.61% (inactive)	-16.6	–	–
CCc1cc(=O)oc2c3c(cc(OCC(=O)NCCC(=O)O)c12)OC(C)(C)CC3	1.64% (inactive)	4.77	–	–
CCn1nc(C)cc1C(=O)NC1CCCc2c1cnn2-c1ccc(C)c(C)c1 (centres undefined)	–	-8.5	–	inactive
N=c1n(CCN2CCCC2)c2ccccc2n1CC(O)c1ccco1 (centres undefined)	–	7.5	23.1 µM (active)	–
COc1ccc(/C=C/C(=O)OCC(=O)c2c[nH]c3ccccc23)cc1	9.96% (inactive)	4.45	–	–
COc1ccc(NS(=O)(=O)c2ccc(C)c(C(=O)N3CC(C)OC(C)C3)c2)cc1 (centres undefined)	12.4% (inactive)	23.9	–	–
COC(=O)[C@@]1(Cc2ccc(OC)cc2)[C@H]2c3cc(C(=O)N4CCCC4)n(CCSCCO)c3C[C@H]2CN1C(=O)c1ccccc1	2.21% (inactive)	0.624	–	–
COc1ccc(NS(=O)(=O)c2ccc3oc(=O)ccc3c2)cc1	–	-11.6	–	inactive

Structure (SMILES)	lipid storage change, negative = inhibition	cell number change [%]	Potency	outcome
CC(C)C1Oc2ccccc2N(CC(=O)N(Cc2ccncc2)Cc2ccco2)C1=O (centres undefined)	0.319% (inactive)	-0.805	–	–
O=C(Nc1ccc(C2CC2(Cl)Cl)cc1)c1cccc([N+](=O)[O-])c1 (centres undefined)	–	-18.3	20.6 µM (active)	–
COCCn1c(Cc2ccccc2)nnc1SCC(=O)Nc1cc(C)on1	–	–	–	inactive
CC(C)[C@H](NC(=O)NC1CCN(Cc2ccccc2)CC1)C(=O)O	-6.91% (inactive)	11.2	–	–
Cc1cc(C)c(O)c(-c2cc(C(=O)Nc3cccnc3)[nH]n2)c1	-22.1% (inactive)	-5.15	–	–
O=c1c(Cc2c(F)cccc2Cl)c(O)ccn1Cc1ccc(F)cc1	-10.9% (inactive)	–	–	–
O=C(COC(=O)Cc1ccccc1F)Nc1cc(S(=O)(=O)N2CCOCC2)ccc1N1CCCC1	–	0.15	–	inactive
O=C(Oc1ccc(Cl)c2cccnc12)N1CCCCCC1	2.39% (inactive)	0.575	–	–
Cc1cc(C(=O)N2CCN(S(=O)(=O)c3ccccc3)CC2)c(C)o1	–	15.7	–	inactive
Cc1cc(C)cc(N(CC(=O)NC2CCCCC2)C(=O)c2csnn2)c1	–	3.85	6.51 µM (active)	–
COc1cccc(C2/C(=C(\O)c3ccc4c(c3)OCCO4)C(=O)C(=O)N2CCN(C)C)c1 (centres undefined)	10.2% (inactive)	-19.5	–	–
CCCn1c(=O)[nH]c(=O)c2c1nc(-c1ccccc1OC(F)F)n2CCOC	–	1.56	–	inactive
Cc1ccccc1C(=O)NC1CCN(Cc2nnnn2C(C)(C)C)CC1	4.79% (inactive)	–	–	–
COCc1c(C(=O)N/N=C/c2c[nH]c3ccccc23)nnn1-c1nonc1N	–	-1.35	0.164 µM (active)	–
O=C1/C(=C/c2ccccc2)SC(=S)N1CCCC(=O)N1CCCCC1CCO (centres undefined)	–	5.19	18.4 µM (active)	–
Cn1c(N)c(C(=O)/C=C/c2ccccc2)c(=O)[nH]c1=O	10.4% (inactive)	12.4	–	–
O=[N+]([O-])c1cc(N=Nc2ccc3ccccc3c2)ccc1O	23.5% (inactive)	-8.5	–	–
CSc1ccc(S(=O)(=O)N2CCC(C(=O)NCc3ccncc3)CC2)cc1	-5.08% (inactive)	19.2	–	–
Cc1ccc(S(=O)(=O)c2nnn(-c3cccc(F)c3)c2N)cc1	1.42% (inactive)	-21.1	–	–
Cc1ccccc1NC(=O)CN1C(=O)N/C(=C\c2ccc(N3CCOCC3)c(F)c2)C1=O	9.21% (inactive)	-7.47	–	–
COc1ccc(C(=O)CN2CCN(c3ccc(Cl)cc3)CC2)cc1OC	-17.5% (inactive)	16.9	–	–
CC(C)N(Cc1ccccc1)C(=O)COc1ccccc1	–	2.07	–	inactive
CCC(=O)Nc1nc(C)c(-c2csc(Nc3cccc(C(=O)O)c3)n2)s1	–	10.2	–	inactive
O=C(O)CCCCCNc1nc2ncn(Cc3ccccc3)c2c(=O)[nH]1	–	-20	32.6 µM (active)	–
